From PubChem BioAssay (NCATS) come the findings set out here.

Assay [1] in a line: Cell Viability - LYMP2-001 (AID 921). Further: nearly all actives have a fitted effect of over 70% in size. Further: potency means the concentration at half of the fitted maximal effect. The procedure, abridged: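 A lymphoblastoid cell line of human origin was treated with library compounds across a concentration series for 24 hours, and viable cell number was estimated from ATP-driven luciferase light output. Hill modeling gave AC50.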
Assay [2] can be described thus: MultiTox-Fluor Cytotoxicity Assay - LYMP1-001 - Dead Cells (AID 946). The procedure, abridged:
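In this qHTS, 15 uM tetraoctylammonium bromide defined 100% and DMSO defined basal activity. Lymphoblastoid cells (LYMP1-001, 2500 per well) received compound for 16 hr at 37 C before a fluorogenic dead-cell substrate readout at 485/520 nm.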

Assay [3] in a line: MultiTox-Fluor Cytotoxicity Assay - LYMP1-001 - Live Cells (AID 947).
Assay [4] can be described thus: Cell Viability - LYMP1-002 - Assay at 16 hr (AID 948). Further: potency means the concentration at half of the fitted maximal effect. The procedure, abridged: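 In this qHTS, lymphoblastoid LYMP1-002 cells (human) receive compounds for 16 hr at 37 C. Viability is taken from CellTiter-Glo ATP luminescence, and AC50 derives from standard Hill fits.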
Assay [5] is described as follows: MultiTox-Fluor Cytotoxicity Assay - LYMP1-002 - Live Cells (AID 955). The procedure, abridged: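 Human lymphoblastoid LYMP1-002 cells, 2500/well in complete medium, rested 5 hr at 37 C, then exposed to compounds for 16 hr at 37 C. Live-cell protease cleavage of GF-AFC read by fluorescence (Ex/Em 405/510) after 60 min at room temperature; AC50 from Hill fits.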
The nature of assay [6]: MultiTox-Fluor Cytotoxicity Assay - LYMP1-002 - Dead Cells (AID 960). Further: nearly all actives have a fitted effect of over 60% in size. The procedure, abridged:
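Human lymphoblastoid cells (LYMP1-002), 2500/well in complete medium, were exposed to compounds for 16 hr at 37 C. Dead-cell protease activity was read as bis-AAF-R110 fluorescence (Ex/Em 485/520), normalized to DMSO and 15 uM tetraoctylammonium bromide; AC50 from Hill fits.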

Assay [7] is described as follows: MultiTox-Fluor Cytotoxicity Assay - LYMP1-003 - Dead Cells (AID 961). Further: nearly all actives have a fitted effect of over 70% in size. Further: potency means the concentration at half of the fitted maximal effect. The procedure, abridged: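 Acute toxicity is scored as increased dead-cell protease activity in human lymphoblastoid LYMP1-003 cells after 16 h compound exposure in complete culture medium. Activity is normalized to DMSO basal and 15 uM tetraoctylammonium bromide as full response.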
Assay [8] in a line: MultiTox-Fluor Cytotoxicity Assay - LYMP1-003 - Live Cells (AID 962).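 Further: cytotoxic hits lower the live-cell protease signal.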 The method in brief:
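LYMP1-003 human lymphoblastoid cells (2500/well) in complete medium were preincubated 5 hr at 37 C, then exposed to compounds for 16 hr at 37 C. Live-cell protease cleavage of GF-AFC read by fluorescence (Ex/Em 405/510); AC50 from Hill fits.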

Assay [9] in a line: Cell Viability - LYMP1-003 - Assay at 24 hr (AID 963). Further: potency means the concentration at half of the fitted maximal effect. The procedure, abridged:
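Human lymphoblastoid LYMP1-003 cells (2500/well) were rested 5 hr at 37 C, then exposed to compounds in complete medium for 24 hr at 37 C. Cellular ATP was quantified by CellTiter-Glo luminescence, and AC50 values came from Hill fits of concentration-response data.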

Assay [10] in a line: Cell Viability - LYMP1-003 - Assay at 40 hr (AID 964). Further: nearly all actives have a fitted effect of over 60% in size. Further: potency means the concentration at half of the fitted maximal effect. The method in brief: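 Human lymphoblastoid LYMP1-003 cells, 2500/well in complete medium, rested 5 hr at 37 C, then exposed to compounds for 40 hr at 37 C. Viability read as intracellular ATP by CellTiter-Glo luminescence; AC50 from Hill fits of concentration-response data.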
Assay [11] is described as follows: Cell Viability - LYMP2-004 (AID 966). Further: nearly all actives have a fitted effect of over 65% in size. The procedure, abridged:
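Human lymphoblastoid cells (2500/well) in complete medium were treated with compounds for 24 hr at 37 C, then intracellular ATP was measured by CellTiter-Glo luminescence. AC50 values came from Hill-equation fits of concentration-response data.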

Assay [12] can be described thus: Cell Viability - LYMP2-009 (AID 968). Further: nearly all actives have a fitted effect of over 55% in size. Further: potency means the concentration at half of the fitted maximal effect.
A short description of assay [13]: Cell Viability - LYMP2-011 (AID 969). Further: nearly all actives have a fitted effect of over 60% in size. Further: potency means the concentration at half of the fitted maximal effect. The method in brief:
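Human lymphoblastoid cells (2500/well) were plated in complete medium, preincubated 5 hr at 37 C, then exposed to compounds for 24 hr at 37 C. Intracellular ATP was read by CellTiter-Glo luminescence, and AC50 came from Hill-equation concentration-response fits.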

Assay [14] in a line: Confirmation and Secondary Assay for Modulators of Hemoglobin Beta Chain Splicing at IVS2 705 locus (AID 930).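 Further: HeLa cells stably expressing the EGFP-705 splicing reporter; GFP fluorescence per well restored by corrected splicing of the IVS2-705 intron in EGFP; series mostly up to about 46 µM.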 The method in brief:
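Splice-correction reporter: EGFP cDNA split by beta-globin intron 2 bearing the 705 mutation, stably in HeLa. Compound incubation 2 days, 37C; fluorescent objects 5-250 µm summed per well.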

Assay [15] addresses Muscarinic acetylcholine receptor M1 (Rattus norvegicus) (UniProt P08482). Put plainly: qHTS Assay for Antagonists of Acetylcholine Muscarinic M1 Receptor: Kinetic Measurement of Intracellular Calcium Response (AID 943).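 Further: Fluo-4 calcium signal as peak divided by basal fluorescence over 4 min; series mostly up to about 35 µM; nearly all actives have a fitted effect of over 75% in size.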 The method in brief: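 CHO cells stably expressing rat M1 were loaded with no-wash Fluo-4 dye for 1 h at 37C, pre-incubated 10 min with compound, then challenged with EC80 carbachol (100 nM final); kinetic calcium read 4 min, peak/basal ratio.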
A general note: qHTS replaces the single test concentration by a dilution series.

For assay [16] the target is unchanged. Put plainly: qHTS Assay for Antagonists of Acetylcholine Muscarinic M1 Receptor: Measurement of IP-One Response (AID 944). Further: nearly all actives have a fitted effect of over 75% in size. The procedure, abridged:
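CHO cells expressing rat M1 receptor, recovered overnight, were pre-incubated 10 min with compound, then stimulated 30 min with carbachol at EC80 (200 nM) in LiCl-containing buffer, pH 7.4. IP1 accumulation was read by HTRF (620/665 nm).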

Assay [17] concerns the target Pyruvate kinase (Leishmania mexicana) (UniProt Q27686). The assay can be described thus: qHTS Validation Assay for Inhibitors of Leishmania Mexicana Pyruvate Kinase (AID 945). The method in brief:
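The enzyme is a highly purified E451W mutant of LmPYK used at 0.2 nM. It converts 0.5 mM PEP and 0.1 mM ADP over 1 h at room temperature; product ATP is quantified by luciferase luminescence relative to DMSO controls.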

The target in assay [18] is Pyruvate kinase PKM (Homo sapiens) (UniProt P14618). Put plainly: qHTS Assay for Activators of Human Muscle Pyruvate Kinase (AID 954; active means well fitted curve in the direction sought with a large enough effect, not every such curve was filed as active). The procedure, abridged:
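Enzyme was run at intermediate activity so both inhibitors and activators could be detected. ATP formed from ADP and PEP by 0.1 nM human PKM2 during a 1 h room-temperature incubation was quantified by coupled luciferase luminescence.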

Assay [19] is described as follows: Cell Viability - LYMP2-005 (AID 967). Further: potency means the concentration at half of the fitted maximal effect. The procedure, abridged:
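Luciferase-based ATP quantitation served as the viability measure in human lymphoblastoid LYMP2-005 cells exposed to test compounds for 24 h at 37 C in complete culture medium. Potency (AC50) was obtained by fitting concentration-response curves with the Hill equation.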

A number with no mark means an inactive call. Results filed as inconclusive are left out. Active and inactive are the calls of the source. Unless noted, the call rests on the fitted dose curve; in most records, active means well fitted curve in the direction sought with a large enough effect; inconclusive means small, poorly fitted or top-dose-only effect, or another doubt; inactive means no such curve, though single readings can be large; an effect the other way counts as inactive or inconclusive.

Sequence of Muscarinic acetylcholine receptor M1 (Rattus norvegicus) (P08482 whole entry, looked up): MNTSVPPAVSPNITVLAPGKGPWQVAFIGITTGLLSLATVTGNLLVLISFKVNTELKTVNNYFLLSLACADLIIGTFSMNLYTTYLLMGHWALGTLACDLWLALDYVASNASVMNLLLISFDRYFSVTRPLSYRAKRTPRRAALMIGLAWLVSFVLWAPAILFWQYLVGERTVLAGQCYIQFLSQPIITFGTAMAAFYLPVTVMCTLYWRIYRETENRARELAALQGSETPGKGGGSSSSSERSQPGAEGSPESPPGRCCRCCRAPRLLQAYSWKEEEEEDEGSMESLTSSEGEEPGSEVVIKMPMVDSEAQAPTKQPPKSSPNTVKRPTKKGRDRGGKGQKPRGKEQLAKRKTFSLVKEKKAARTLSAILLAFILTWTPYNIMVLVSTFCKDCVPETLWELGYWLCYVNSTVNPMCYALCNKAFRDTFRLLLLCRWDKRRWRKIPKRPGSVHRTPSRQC
Sequence of Pyruvate kinase (Leishmania mexicana) (Q27686 2-499 E452W): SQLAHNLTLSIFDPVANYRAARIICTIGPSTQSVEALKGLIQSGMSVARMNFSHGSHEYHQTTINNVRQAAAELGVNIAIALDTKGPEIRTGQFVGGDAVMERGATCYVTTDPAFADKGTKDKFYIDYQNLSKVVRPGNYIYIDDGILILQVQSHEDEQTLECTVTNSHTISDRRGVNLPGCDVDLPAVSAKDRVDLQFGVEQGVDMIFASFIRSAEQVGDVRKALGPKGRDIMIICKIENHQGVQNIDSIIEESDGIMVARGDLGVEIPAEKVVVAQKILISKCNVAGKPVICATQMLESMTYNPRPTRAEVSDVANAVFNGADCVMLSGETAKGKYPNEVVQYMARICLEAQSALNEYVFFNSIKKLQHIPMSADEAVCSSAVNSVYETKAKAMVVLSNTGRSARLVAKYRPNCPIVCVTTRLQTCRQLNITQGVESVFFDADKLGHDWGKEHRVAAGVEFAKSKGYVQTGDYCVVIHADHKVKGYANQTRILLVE
Sequence of Pyruvate kinase PKM (Homo sapiens) (P14618 whole entry, looked up): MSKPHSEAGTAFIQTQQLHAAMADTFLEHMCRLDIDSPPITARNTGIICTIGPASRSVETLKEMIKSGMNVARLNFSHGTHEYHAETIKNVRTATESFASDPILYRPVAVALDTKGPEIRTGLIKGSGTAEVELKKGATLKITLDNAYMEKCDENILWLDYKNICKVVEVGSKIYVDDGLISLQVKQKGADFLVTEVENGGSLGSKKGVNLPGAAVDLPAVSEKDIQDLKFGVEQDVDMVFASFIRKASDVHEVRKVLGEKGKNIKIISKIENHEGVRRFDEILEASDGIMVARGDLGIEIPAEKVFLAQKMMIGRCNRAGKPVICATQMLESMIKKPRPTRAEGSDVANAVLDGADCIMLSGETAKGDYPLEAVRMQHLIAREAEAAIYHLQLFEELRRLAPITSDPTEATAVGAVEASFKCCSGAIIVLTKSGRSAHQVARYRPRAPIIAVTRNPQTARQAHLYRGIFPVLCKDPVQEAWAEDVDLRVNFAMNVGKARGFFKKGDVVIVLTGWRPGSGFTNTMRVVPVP

`O=P(O)(O)O`: the Potency result in assay [1], in [2], in assay [4], in assay [5], in [6] and in [7] was “inactive” throughout. Moreover, the Potency result in assay [9], in [10], in assay [11], in assay [12] and in [13] was “inactive” each time. Besides, the compound was called inactive in assay [3] and in [8].
Take `CC(=O)Oc1cccc(C(=O)O)c1OC(C)=O`: in assay [14], the Potency entry is “inactive”.
For the compound `Cc1cc(C)c(NC(=O)C[C@H](CC(=O)O)c2cccc3ccccc23)c(C(=O)N2CCC3(CCCC3)CC2)c1`, the outcome in [15], in [16], in assay [17] and in [18] was inactive.
Consider `CC(C)c1nc(N(C)S(C)(=O)=O)nc(-c2ccc(F)cc2)c1/C=C/C(O)CC(O)CC(=O)O` (centres undefined), for which the Potency entry in assay [14] was “inactive”.
On the same count and under the same terms, in the case of `CC1CCC(NC(=O)N(CCCl)N=O)CC1` (centres undefined) it was “inactive”; in that of `CC[C@H]1OC(=O)[C@H](C)[C@@H](O[C@H]2C[C@@](C)(OC)[C@@H](O)[C@H](C)O2)C(C)[C@@H](O[C@@H]2O[C@H](C)C[C@H](N(C)C)[C@@H]2O)[C@](C)(OC)C[C@@H](C)C(=O)[C@H](C)[C@@H](O)[C@]1(C)O` (some centres undefined), “inactive”.
In the case of `C[C@H](CCC(=O)O)[C@H]1CC[C@H]2[C@@H]3CC[C@@H]4C[C@H](O)CC[C@]4(C)[C@H]3C[C@H](O)[C@]12C`, the Potency result in [1], in assay [2], in assay [4], in [5], in assay [7] and in [9] was “inactive” in each case. Besides, the Potency result in assay [10], in assay [11], in assay [12] and in [13] was “inactive” in each case. The compound was called inactive in assay [3] and in [8].
Turning to `CO/N=C(/C(=O)N[C@@H]1C(=O)N2C(C(=O)O)=C(COC(N)=O)CS[C@H]12)c1ccco1`, the Potency entry in [1], in assay [2], in assay [4], in assay [5], in [7] and in assay [9] was “inactive” each time. Also, the Potency entry in assay [10], in assay [11], in [19], in assay [12] and in [13] was “inactive” throughout. For the same compound, the outcome in assay [3] and in assay [8] was inactive.
As to `O=C1c2ccccc2C(=O)c2c1ccc(O)c2O`, in [14], the Potency entry was “inactive”.
In the case of `O=C(CCCCCCCCCCCCC1CCCC1)Nc1ccc(S(=O)(=O)c2ccc(NC(=O)CCCCCCCCCCCCC3CCCC3)cc2)cc1`, the Potency entry in assay [14] was “inactive”.
Still for that read-out and setting: next, `CC1CCCC(C)N1NC(=O)c1ccc(Cl)c(S(N)(=O)=O)c1` (centres undefined): “inactive”; `O=C(O)CCC(=O)c1ccc(-c2ccccc2)cc1`: “inactive”; `COc1cc(S(C)=O)ccc1-c1nc2ncccc2[nH]1` (centres undefined): “inactive”.
Same read-out and setting: next, `NCC(O)CC(=O)O` (centres undefined): “inactive”.
Regarding `O=c1n(CC2CO2)c(=O)n(CC2CO2)c(=O)n1CC1CO1` (centres undefined), the Potency in [1] is 31.6 µM (active); in assay [4], 39.8 µM (active); in [7] it was 50.1 µM (active); in assay [9] it was 39.8 µM (active); in assay [10], 15.8 µM (active); in assay [19] it was 20 µM (active). The Potency in assay [12] and in assay [13] was 39.8 µM (active) in each case. The call in [3] and in assay [8] was inactive.
In the case of `O.O.O.O.O.O.O.O=S(=O)([O-])[O-].[Co+2]`, the Potency result in [2], in assay [4], in [5], in assay [7] and in assay [9] was “inactive” throughout. For the same compound, the compound was called inactive in assay [3] and in [8].
